High-throughput results: PubChem, National Center for Advancing Translational Sciences (NCATS)
This is one part of a sample in which hits are shown more often than they occur.
JMJD2E inh: JMJD2E (human) inhibition; B2RXH2; JMJD2E catalytic domain, FDH-coupled NADH fluorescence (FDH is formaldehyde dehydrogenase); Potency, µM (series often up to 57.1 µM), for the others: at the top dose activity change, negative = inhibition, usual class: inhibitors; hit rate 1.6% among 230,000; AID 2147; active = well fitted inhibition curve with a large enough effect, not every such curve was filed as active; inconclusive = small, poorly fitted or top-dose-only effect, or another doubt; inactive = no such curve, though single readings can be large or run the other way;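 also: 0% = wells with enzyme and -100% = buffer wells without enzyme; nearly all actives have a fitted effect of over 50% in size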
Target sequence (B2RXH2 1-337 limits assumed): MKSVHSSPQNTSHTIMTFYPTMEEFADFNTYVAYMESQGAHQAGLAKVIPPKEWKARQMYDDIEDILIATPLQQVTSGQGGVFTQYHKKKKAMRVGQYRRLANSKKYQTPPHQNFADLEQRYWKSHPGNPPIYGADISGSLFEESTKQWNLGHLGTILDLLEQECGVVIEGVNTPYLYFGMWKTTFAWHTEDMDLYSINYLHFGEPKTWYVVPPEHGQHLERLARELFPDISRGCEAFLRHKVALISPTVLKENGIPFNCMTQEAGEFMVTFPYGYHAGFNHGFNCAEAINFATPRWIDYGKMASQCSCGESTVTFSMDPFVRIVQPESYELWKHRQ
APEX1 inh: APE1 (human) endonuclease inhibition; P27695; recombinant APE1, TAMRA/BHQ-2 abasic DNA cleavage fluorescence; Potency, µM (series often up to 65.8 µM), without a hit: at the top dose activity change, negative = inhibition, actives largely listed as inhibitors; hit rate 0.35% among 350,000; AID 2517;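 also: plate controls were vehicle for no effect and reference inhibitor for full effect; nearly all actives have a fitted effect of over 55% in size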
Target sequence (P27695 whole entry, looked up): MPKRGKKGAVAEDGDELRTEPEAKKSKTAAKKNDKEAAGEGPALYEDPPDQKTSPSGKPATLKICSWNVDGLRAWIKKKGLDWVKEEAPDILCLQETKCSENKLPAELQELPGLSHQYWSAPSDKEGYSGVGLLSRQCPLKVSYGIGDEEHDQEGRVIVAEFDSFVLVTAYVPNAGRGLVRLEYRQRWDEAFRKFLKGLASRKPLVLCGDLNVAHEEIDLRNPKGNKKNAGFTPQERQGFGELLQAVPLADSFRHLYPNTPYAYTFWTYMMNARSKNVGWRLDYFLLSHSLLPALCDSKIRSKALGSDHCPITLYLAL
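Step 1: APE1 (0.75 nM) with compound, 15 min RT. Step 2: add 50 nM fluorophore/quencher THF duplex. Step 3: three fluorescence reads 60 s apart (525/598 nm); read 3 minus read 1 = reaction progress.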
RECQ1 inh: blocks DNA unwinding by human RECQ1. RECQ1 DNA unwinding, red fluorescence kinetic read. Potency, µM (top dose mostly 57.3 µM), for inactives: at the top dose activity, negative = inhibition, hits mostly inhibitors. hit rate 0.54% among 240,000;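 also: plate controls were vehicle for no effect and no enzyme for full effect; nearly all actives have a fitted effect of over 30% in size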
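50 nM RECQ1T1 preincubated 15 min with compound in Tris pH 8.0 buffer with MgCl2, DTT, Tween-20 and 2.5 ug/ml poly(dI-dC); started with 200 nM TAMRA/BHQ-2 forked duplex and 2 mM ATP. Unwinding read as fluorescence (525/598 nm), two reads 2 h apart.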
PKM2 act: increases activity of human pyruvate kinase M2. purified PKM2, Kinase-Glo ATP luminescence, activation; response scale: 0% is enzyme alone, no compound. Potency, µM (series often up to 57.5 µM), for the others: at the highest dose activation, most hits filed as activators. hit rate 0.34% among 260,000; also: nearly all actives have a fitted effect of over 55% in size
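Kinase-Glo luminescence reports ATP generated from ADP (0.1 mM) and PEP (0.5 mM) by purified hPK-M2 after 1 h at room temperature, pH 7.2 imidazole buffer; intermediate enzyme activity allows detecting inhibitors and activators.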
BLM helicase inh: inhibitors of human Bloom syndrome helicase BLM; P54132; Potency, µM (top dose mostly 56.1 µM), inactives show at the highest dose activity change, negative = inhibition, hits mostly inhibitors; hit rate 0.2% among 350,000; AID 2528; recombinant BLM DNA unwinding, fluorescence dequenching;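 also: plate controls were vehicle for no effect and no enzyme for full effect; nearly all actives have a fitted effect of over 35% in size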
* marks the source's active call; other numbers are inactive results; i = inactive; ? = inconclusive; / = not tested or not shown; [ ] = remark or other dose. Unless noted, calls follow the shape of the dose curve; as a rule, active = well fitted curve in the direction sought with a large enough effect; inconclusive = small, poorly fitted or top-dose-only effect, or another doubt; inactive = no such curve, though single readings can be large; an effect the other way counts as inactive or inconclusive. Unless noted, % is scaled to controls: 0 for no effect and ±100 for the full control effect; potency is read from the fitted curve at half-maximal effect.

SMILES | JMJD2E inh | APEX1 inh | RECQ1 inh | PKM2 act | BLM helicase inh
COc1ccc(C(NC(C)=O)c2ccc3cccnc3c2O)c(OC)c1 (stereo not drawn) | 22µM* | -2% | -6% | 1% | -3%
Cc1ccccc1-c1nc(N2CCOCC2)c2ccccc2n1 | / | 8.9µM* | -11% | / | -13%
O=C(NCCN1CCOCC1)C1(C(F)(F)F)CC(CCCO)CCCO1 (stereo not drawn) | / | 1% | i | / | -2%
CC1(C)Cc2c(C#N)c(N)n(-c3ccccc3)c(=S)c2CO1 | ? | -1% | -3% | -1% | -7%
COc1ccc(CC(=O)n2[nH]c(=O)ccc2=O)cc1OC | 3% | ? | -5% | 8.9µM* | 2%
COc1cccc(CC(=O)N2CCc3nc(-c4ccccc4)c4c(c3C2)CO[C@@H](C)C4)c1 | 1%[11.4 µM] | 7%[12.4 µM] | 2%[11.5 µM] | -7%[11.5 µM] | -2%[12.4 µM]
O=C1CCCC2[C@@H]3CCC[N@+]4([O-])CCC[C@H](CN12)C34 (stereo partly drawn) | -3% | -2% | 3% | / | 0%
c1ccc(Cn2nnc3c(N4CCCC4)ncnc32)cc1 | 10% | 3% | -4% | 16µM* | -3%
COc1ccc2[nH]cc(CCNc3cc(-c4c(C)noc4C)ncn3)c2c1 | / | 7% | i | / | 5%
Cc1ccc2cc(CN(Cc3ccco3)C(=O)c3ccco3)c3nnnn3c2c1 | / | 37% | / | 16µM* | -3%
CCc1ccc(NC(=O)CSc2nc(=O)n(Cc3ccncc3)c3c2CCC3)cc1 | / | / | / | / | 0%
COc1cccc(/C=N/NC(=O)NC2CCCCC2)c1O | 22µM* | 1% | -6% | 2% | -4%
CCCC(=O)OC[C@@H](OC(=O)CCC)[C@@H](OC(=O)CCC)[C@H](Cn1c2nc(=O)[nH]c(=O)c-2nc2cc(C)c(C)cc21)OC(=O)CCC | / | / | / | / | -4%
O=C(c1ccc2c(=O)n(CCc3ccccc3)c(=O)[nH]c2c1)N1CCN(c2ccccc2)CC1 | / | 14% | / | -4% | -5%
CC1Cc2cc(S(=O)(=O)NCc3ccccc3Cl)ccc2N1C(=O)C1CCC1 (stereo not drawn) | / | / | / | / | -10%
COc1ccc(Cn2c(O)c(/C=N/NC(=O)c3cccnc3)c3ccccc3c2=O)cc1 | 28µM* | -13% | -1% | 3% | -25%
COc1ccc(OC)c(-c2nnc3n2N=C(c2c(OC)cccc2OC)CS3)c1 | / | -1% | i | / | 3%
Cc1cc2oc(=O)cc(Cn3ncc(Cl)c(Cl)c3=O)c2cc1Cl | -11% | 10% | -6% | -5% | -7%
CC(C)CCC[C@@H](C)[C@@H]1CC[C@H]2C3=CC=C4CC(O)CC[C@]4(C)[C@H]3CC[C@@]21C (stereo partly drawn) | / | -10% | -4% | / | -16%
CCCCNC(=O)C(C#N)c1nc2ccccc2nc1N1CCN(c2ccccc2F)CC1 (stereo not drawn) | 32µM* | 8% | 6% | -5% | -11%
CC(=O)c1ccc(NC(=O)CSc2nnc(-c3ccco3)c(-c3ccco3)n2)cc1 | 16µM* | 16% | -7% | ? | 7.9µM*
COc1cccc(/C=N/Nc2nc(Nc3ccccc3)nc(-n3nc(C)cc3C)n2)c1O | 20µM* | -9% | -12% | 5% | -21%
C/C(=N\NC(=O)c1cc(O)cc(O)c1)c1ccc(NC(=O)Cc2ccccc2)cc1 | / | 1.3µM* | / | 28% | -26%
CC1=NN(c2ccc(C(=O)O)cc2)C(=O)/C1=C\c1ccc(OC(=O)c2cccs2)cc1 | 3.2µM* | ? | -5% | -7% | -4%
[N-]=C=C1C(=O)NC(=O)C([n+]2ccc(-c3ccncc3)cc2)C1c1ccccc1C(F)(F)F (stereo not drawn) | ? | -3% | 5% | -8% | -3%
SMILES | JMJD2E inh | APEX1 inh | RECQ1 inh | PKM2 act | BLM helicase inh
Nc1nc(-c2ccco2)c(-c2ccco2)s1 | -17% | -10% | -15% | 22µM* | ?
CCn1c2ccccc2c2cc(CN3CCN(Cc4cc(OC)c(O)c(OC)c4)CC3)ccc21 | / | / | / | / | -11%
CN(C)CC(O)Cn1c2ccc(Br)cc2c2cc(Br)ccc21 (stereo not drawn) | / | -7% | -5% | / | /
Cc1ccc(C)c(N2C(=N)S/C(=C\c3ccc(-c4ccccc4C(=O)O)o3)C2=O)c1 | -28% | ? | -8% | 2% | -4%
N#C/C(=C\c1ccc(O)c(O)c1)C(=O)Nc1cccc2ncccc12 | / | 3µM* | / | / | 13µM*
CC1=NOC(=O)/C1=C/c1ccc(O)cc1 | 28µM* | -3% | i | 8% | -2%
Cc1nc2c(O)cccc2c(=O)[nH]1 | 13µM* | 10% | -4% | / | -8%
CC(C)(CO)NS(=O)(=O)c1ccc2c(c1)oc(=O)c1cc(S(=O)(=O)NC(C)(C)CO)ccc12 | -10% | 3% | 12% | 2% | -4%
O=C(Oc1c(CN2CCOCC2)cc(Cl)c2cccnc12)c1ccccc1Cl | ? | 5% | 13% | -3% | -3%
O=C1C=CC(=O)C2=C1C1c3ccccc3C2c2ccccc21 | 14µM* | -5% | -18% | -49% | -10%
CCOC(=O)c1c(-c2cccs2)csc1NC(=O)CNCCN1CCOCC1 | 22µM* | -1% | -2% | 6% | 0%
O=C(O)C1C2C=CC(O2)C1C(=O)Nc1ccc(S(=O)(=O)N2CCc3ccccc32)cc1 (stereo not drawn) | 7% | -2% | 2% | ? | 1%
COc1ccc(Cl)cc1NC(=O)CN(C)CC(=O)Nc1ccccc1-c1ccccc1 | ? | ? | -19% | -10% | -11%
CC(=O)OCCn1c2nc(=O)[nH]c(=O)c-2nc2cc(C)c(C)cc21 | 2.8µM* | 5% | -5% | 3% | -3%
O=C1c2c(O)cc(O)cc2O[C@H](c2ccc(O)c(O)c2)[C@@H]1O | 14µM* | ? | 18µM* | 3% | -8%
Cc1ccc(Cl)cc1N1CCN(c2nc3ccccc3c3nc(-c4cccnc4)nn23)CC1 | / | / | / | / | -1%
COc1ccc2[nH]c3c(=O)n(Cc4ccc(C(=O)NCC5CCCO5)cc4)c(=S)[nH]c3c2c1 (stereo not drawn) | ? | -2% | 20µM* | -10% | -20%
O=C(CNc1ccc2ccccc2c1)N/N=C/c1ccc(OC(=O)/C=C/c2ccco2)cc1 | 2% | -3% | -6% | 5% | -4%
O=[N+]([O-])c1cccc(N/N=C/c2cc([N+](=O)[O-])ccc2O)c1 | 2% | 3% | -7% | 1% | -7%
O=C(CCOc1ccccc1)N1CCN(S(=O)(=O)c2cccs2)CC1 | 5% | -12% | -5% | 13µM* | -1%
Clc1ccc(N=c2ssnc2Cl)cc1 | 10µM* | 2% | i | -30% | 3%
Cc1ccc(S(=O)(=O)N(C(=O)c2ccco2)c2cc3sc(=O)oc3c3ccccc23)cc1 | 14µM* | -4% | i | 22% | -7%
O=C(O)c1ccc(-n2cccc2/C=N\NC(=O)c2cc3cc(Br)ccc3o2)cc1 | ? | 3.5µM* | ? | 20% | -6%
